The campaign covered roughly 310,000 compounds. About 14,000 (4.5%) showed an effect of 50% or more. The effect is printed as a negative number. Many of the other results were omitted from the sample, so strong results are more common in it than they were.
target: human ether-à-go-go-related gene (hERG) potassium channel (human, UniProt Q12809); test: primary screen, population patch clamp on CHO cells stably expressing hERG; higher = less effect of the substance
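Note: peak tail current of the secondary pulse compared with the same well before compound.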

human ether-à-go-go-related gene (hERG) potassium channel, sequence (Q12809 whole entry, looked up): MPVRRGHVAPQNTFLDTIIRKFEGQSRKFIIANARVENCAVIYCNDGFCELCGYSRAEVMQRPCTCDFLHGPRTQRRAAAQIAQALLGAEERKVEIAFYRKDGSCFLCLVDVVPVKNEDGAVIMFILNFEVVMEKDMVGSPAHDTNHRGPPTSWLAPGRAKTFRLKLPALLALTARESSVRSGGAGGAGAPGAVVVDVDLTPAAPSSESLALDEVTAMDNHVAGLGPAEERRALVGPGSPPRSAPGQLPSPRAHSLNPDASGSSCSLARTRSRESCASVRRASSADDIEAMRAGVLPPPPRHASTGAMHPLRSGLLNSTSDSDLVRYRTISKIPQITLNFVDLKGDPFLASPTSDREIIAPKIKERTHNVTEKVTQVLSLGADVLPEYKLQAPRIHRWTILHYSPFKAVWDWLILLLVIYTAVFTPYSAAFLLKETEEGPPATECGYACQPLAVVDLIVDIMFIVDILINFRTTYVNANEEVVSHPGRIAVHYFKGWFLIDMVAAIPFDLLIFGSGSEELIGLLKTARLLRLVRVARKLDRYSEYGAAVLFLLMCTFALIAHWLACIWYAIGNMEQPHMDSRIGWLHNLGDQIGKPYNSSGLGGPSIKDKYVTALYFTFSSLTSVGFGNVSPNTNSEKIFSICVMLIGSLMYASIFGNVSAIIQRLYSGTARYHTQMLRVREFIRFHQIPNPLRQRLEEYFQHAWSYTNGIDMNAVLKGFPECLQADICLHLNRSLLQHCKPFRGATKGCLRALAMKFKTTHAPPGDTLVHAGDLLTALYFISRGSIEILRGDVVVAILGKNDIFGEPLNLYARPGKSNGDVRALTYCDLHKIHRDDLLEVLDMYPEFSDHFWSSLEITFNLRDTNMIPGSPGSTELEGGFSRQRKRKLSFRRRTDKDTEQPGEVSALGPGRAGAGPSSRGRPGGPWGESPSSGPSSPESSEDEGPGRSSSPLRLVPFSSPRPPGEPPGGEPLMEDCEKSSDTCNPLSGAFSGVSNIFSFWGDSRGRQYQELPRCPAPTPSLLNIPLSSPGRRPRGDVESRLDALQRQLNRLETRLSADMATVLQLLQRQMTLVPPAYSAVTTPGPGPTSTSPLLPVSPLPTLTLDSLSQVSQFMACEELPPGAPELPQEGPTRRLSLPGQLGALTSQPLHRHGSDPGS

SMILES	hERG current change (%, negative = inhibition) at 10uM
COc1ccc(/C=C/c2c([N+](=O)[O-])c(=O)n(C)c(=O)n2C)c(OC)c1OC	13%
CCc1ccc(NC(=O)N(CCCN2CCOCC2)Cc2cccs2)cc1	-52.8%
CS(=O)(=O)c1nc(S(=O)(=O)c2ccc(Cl)cc2)c(N2CCC3(CC2)OCCO3)s1	-59.3%
O=C(CNC(=S)N(Cc1ccccc1F)C1CCCCC1)NCCN1CCOCC1	43.3%
Cc1nnc(-c2ccccc2)nc1N1CCOCC1	-10.2%
Cn1nnnc1SCc1nc2scc(-c3ccccc3)c2c(=O)[nH]1	-3.59%
O=[N+]([O-])c1ccccc1/C=C/C=N/n1c(-c2ccc(Cl)cc2)n[nH]c1=S	17.5%
COc1ccc(CCC(C)Nc2ccc(F)c(F)c2)cc1 (stereo not shown)	5.47%
COc1ccc(CCC(=O)Nc2ccc3c(c2)OCO3)cc1	2.6%
O=C(CCC1CCCN(Cc2ccc3c(c2)CCO3)C1)NCc1ccc(F)c(F)c1 (stereo not shown)	-63.7%
O=S(=O)(c1ccc(F)cc1)N1CCN(CCc2ccccc2)CC1	-8.48%
Cl.OCCN1CCN(CC(O)COCC2COc3ccccc3O2)CC1 (stereo not shown)	33.4%
C/C(CC(=O)Nc1ccc(N(C)C)cc1)=N\NC(=O)c1ccccn1	7.77%
O=[N+]([O-])c1cccc(-c2nnn(C34CC5CC(CC(C5)C3)C4)n2)c1	5.85%
Cc1c(C(=O)N2CCCC2)nnn1-c1nonc1N	8.67%
CC(O)CCc1ccc(O)cc1 (stereo not shown)	11.7%
CCCOc1ccc(C(O)(CCC)CCN2CCCCC2)cc1 (stereo not shown)	-56.1%
CCC(C(=O)Nc1ccc([N+](=O)[O-])cn1)c1ccccc1 (stereo not shown)	-67.4%
O=C(NC1CCCCC1)c1ccc(OC2CCN(Cc3ccccn3)CC2)cc1	-16%
O=C(C1CC(=O)N(c2ccc(F)cc2)C1)N1CCCCCC1 (stereo not shown)	-6.27%
CCC1CCCCN1CCCNC(=O)CCNC(=O)Cn1cnc2ccccc2c1=O (stereo not shown)	-0.683%

SMILES	hERG current change (%, negative = inhibition) at 10uM
Cc1cc(C)c2nc(N(CCN(C)C)C(=O)c3ccc4ccccc4c3)sc2c1.Cl	11.6%
COC(=O)COc1cccc2c(=O)n(CC(=O)NCc3ccc(F)cc3)ccc12	1.82%
Cc1n[nH]c(C)c1S(=O)(=O)N(C)Cc1ccco1	2.13%
CCOC(=O)N1CCN(C(=O)CN(Cc2ccc(Cl)cc2)S(=O)(=O)c2ccc(C)cc2)CC1	-42.8%
O=C(Cn1nnc(-c2ccccc2-n2cnnn2)n1)NCc1ccccc1	-5.93%
COc1ccc(CN(C)C(=O)CCCNC(=O)c2ccc(Cl)cc2)cc1	-26.6%
O=C(C1=C[C@@H](c2ccc3c(c2)OCO3)C[C@@H](OCCCCO)O1)N1CCOCC1	7.64%
COc1cc(/C=C/c2cccc[n+]2C)ccc1OCC(=O)Nc1ccccc1.[I-]	8.86%
CC(=O)Nc1ccc(NC(=O)CSc2ncnc3sc(C)c(C)c23)cc1	8.58%
C=CCOc1ccccc1CN1CCCCCC1	-18.9%
Cc1cc(NC(=O)Cc2ccccc2)c2ccccc2n1	14.2%
Cc1cc(N/N=C/c2ccc(O)cc2)c2cccc(C)c2n1	-51.6%
NNC(=O)c1n[nH]c2c1CC(C1CCCCC1)CC2 (stereo not shown)	10.8%
CCN(CC)C(=S)Sc1c(-c2ccccc2)c2cc(Cl)ccc2[nH]c1=O	5.42%
CCSc1nc2cc(OC)c(OC)cc2c(=O)n1CC	-2.16%
CN(CCc1ccccn1)C1CCCN(S(=O)(=O)c2ccccc2Cl)C1 (stereo not shown)	-46.5%
O=C(NCc1cccc(C(F)(F)F)c1)C1CCCN(c2cnccn2)C1 (stereo not shown)	-61%
CCOC(=O)C1(CCOc2ccccc2)CCN(Cc2cc(OC)c(O)c(OC)c2)CC1	-77.6%
CCCCc1cc(=O)oc2cc(C)cc(OCC(=O)Nc3ccccn3)c12	28.6%
COc1ccccc1N1CCN(CC(O)COc2ccc(S(=O)(=O)N3CCOCC3)cc2)CC1.Cl (stereo not shown)	-4.3%
CCn1cc(C(=O)O)c(=O)c2cc(Br)ccc21	-46.7%

SMILES	hERG current change (%, negative = inhibition) at 10uM
Cc1cc(C)n(-c2ccc(F)cc2CN2CCN(Cc3ccccc3)C(CCO)C2)n1 (stereo not shown)	-37.2%
O=P(C1=C(N2CCOCC2)/C(=C\c2ccccc2)CC1)(N1CCOCC1)N1CCOCC1	-25.3%
COc1cccc(CNC(=O)CCC2CCCN(Cc3ccc4c(c3)CCO4)C2)c1 (stereo not shown)	-33.6%
COc1cccc(NC(=S)NCc2cccnc2)c1	8.76%
COc1cc2c(cc1OC)CN(C(=O)/C=C/c1ccc(F)cc1)CC2	-22.2%
O=C(c1ccc([N+](=O)[O-])cc1)N1CCC(Cc2ccccc2)CC1	-73.4%
COc1ccc(C(=O)/C(=C/N(C)C)S(=O)(=O)c2ccccc2)cc1	10.8%
CCc1ccccc1NC(=O)CN1CCC(NC(=O)COC)CC1.Cl	13.4%
COc1ccc(-c2csc(N(Cc3ccco3)C(=O)c3cccs3)n2)cc1	-3.17%
COc1ccc(N2CC(C(=O)OCC(=O)Nc3ccccc3C)CC2=O)cc1 (stereo not shown)	15.6%
ClCc1csc(N/N=C/c2cccs2)n1	11.8%
COc1ccc(-n2ncc3c2CC(C)(C)CC3NC(=O)CSc2ccccn2)cc1 (stereo not shown)	-68%
Cc1cc(Br)ccc1NC(=O)CNC(=O)c1ccc(-n2cncn2)c([N+](=O)[O-])c1	-59.9%
CCOC(=O)C1=NN(C(=O)c2cccc(Br)c2)C(O)(C(C)(C)C)C1 (stereo not shown)	-57.6%
O=C(O)C1(c2ccccc2)CCN(S(=O)(=O)c2ccc(F)c(F)c2)CC1	2.44%
COc1ccccc1NC(=S)N1C2CCC1CC(NC(=O)NC13CC4CC(CC(C4)C1)C3)C2 (stereo not shown)	-2.49%
O=c1cc(CN2CCN(Cc3ccc(F)cc3)C(CCO)C2)[nH]c2ccccc12 (stereo not shown)	-61.2%
O=C(Nc1ccc2ncccc2c1)c1cc(Cl)ccc1Cl	12.6%
Cc1ccc(-n2nc3ccc(NC(=O)/C=C/c4ccco4)cc3n2)cc1	7.32%
Cc1cc(NC(=O)CSc2nncc(=O)n2N)no1	1.99%
Cc1nc(N2CCN(Cc3ccccc3)CC2)c(C#N)c2c1COC(C)(C)C2	-5.21%

SMILES	hERG current change (%, negative = inhibition) at 10uM
CC(=O)N(CCN(C)C)c1nc2cc3c(cc2s1)OCCO3.Cl	10.6%
O=c1c2ccccc2c(-c2ccccc2)nn1-c1ccc(Cl)c(Cl)c1	13.3%
COCc1c(C(=O)N2CCN(Cc3nc4ccccc4s3)CC2)oc2ccccc12	-72.5%
CCNC(=O)c1ccc(N(C)S(=O)(=O)c2cccs2)cc1	26.5%
CC(=O)c1ccc(NS(=O)(=O)c2ccc3c(c2)N(C)CCO3)cc1	11.6%
CCOc1ccccc1NC(=O)NCc1ccco1	8.52%
O=C(CCNS(=O)(=O)c1ccc(Br)cc1)NC1CCN(Cc2ccccc2)CC1	-61.9%
CC(=O)c1cccc(CN2CCCC(N3CCN(c4ccccc4F)CC3)C2)c1 (stereo not shown)	-35.3%
CN(CCOc1ccccc1)C(=O)c1cc(S(=O)(=O)N2CCCCC2)ccc1Cl	-42.7%
CN1CCN(C(=O)c2ccc3c(c2)NC(=O)C(N2CCOCC2)S3)CC1 (stereo not shown)	3.85%
O=C(CNC(=O)/C(=C\c1ccc(Br)cc1)NC(=O)c1ccccc1)OCc1ccccc1	-59.9%
CCN1CCN(CCC(=O)Nc2ccccc2)CC1	8.58%
O=C(COC(=O)CCCN1C(=O)c2ccccc2C1=O)Nc1ncc(Cl)cc1Cl	-9.74%
Cc1ccc(CN2CCN(Cc3ccc(-n4cccn4)cc3C)CC2CCO)cc1 (stereo not shown)	-78.6%
COc1ccc(S(=O)(=O)N(CCC#N)Cc2ccco2)cc1OC	17.8%
CCOC(=O)N1CCN(C(=O)Nc2cccc(Cl)c2)CC1	2.81%
CSc1ccc(CCCCCCOC(=O)C(C)(C)C)cc1	3.95%
CCOC(=O)N1CCN(Cc2nc(-c3ccc(C)cc3)no2)CC1	-17.6%
Cc1nn(CC(=O)NCCCN2CCCCC2)c(=O)c2cc(-c3ccccc3)nn12	-49.4%
